Source: PubChem BioAssay (EPA / NIEHS)
Calls of active or inactive are those of the source. How the source made its calls, unless noted: active means hit-call score of the fitted dose curve at least 0.9, where 1 is the maximum; inactive means score below 0.9.

Columns and labels:
[1] = target: Peroxisome proliferator-activated receptor gamma (Homo sapiens) (UniProt P37231); assay: OT_PPARg_PPARgSRC1_1440: Odyssey Thera (OT) 24-hour Protein-Complementation Assay for Peroxisome Proliferator-activated Receptor Gamma/ SRC-1 Co-activator (AID 2283388; active means hit-call score of the fitted dose curve at least 0.9, where 1 is the maximum;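 further: nuclear to cytoplasmic ratio of reconstituted Venus YFP fluorescence in fixed imaged cells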)
Sequence of Peroxisome proliferator-activated receptor gamma (Homo sapiens) (P37231 whole entry, looked up, the tested form may be a part): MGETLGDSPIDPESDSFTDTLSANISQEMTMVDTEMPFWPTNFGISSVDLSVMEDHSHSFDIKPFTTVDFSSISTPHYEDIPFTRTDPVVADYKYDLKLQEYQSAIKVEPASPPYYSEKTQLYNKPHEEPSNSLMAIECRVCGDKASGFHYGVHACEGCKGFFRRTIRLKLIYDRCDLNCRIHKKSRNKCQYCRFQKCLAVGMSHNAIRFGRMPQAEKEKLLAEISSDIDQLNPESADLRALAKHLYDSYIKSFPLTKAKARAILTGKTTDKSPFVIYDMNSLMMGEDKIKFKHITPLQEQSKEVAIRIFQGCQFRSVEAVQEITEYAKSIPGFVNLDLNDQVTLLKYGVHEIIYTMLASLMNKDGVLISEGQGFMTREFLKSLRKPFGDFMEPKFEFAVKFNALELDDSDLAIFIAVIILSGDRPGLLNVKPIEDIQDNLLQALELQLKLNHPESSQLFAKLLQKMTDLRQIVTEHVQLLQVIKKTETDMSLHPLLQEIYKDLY
Procedure, shortened: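 Protein-fragment complementation between PPARg and coactivator SRC-1 was measured by fluorescence imaging in transiently transfected HEK293T cells after 24 h treatment. Signal was quantified as N/C ratio in the 488 nm channel, with DMSO as negative control.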

[2] = CEETOX_H295R_11DCORT: CeeTox H295R High-throughput Steroidogenesis Assay for 11-Deoxycortisol (11DCORT) (AID 2283432); settings: actives raise or lower the signal;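 on AC50: 11-deoxycortisol secreted into the medium measured by LC-MS/MS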
Procedure, shortened: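 Steroidogenesis in human H295R cells: 48 h chemical exposure after forskolin priming, 11-deoxycortisol measured by LC-MS/MS.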

[3] = CEETOX_H295R_OHPREG: CeeTox H295R High-throughput Steroidogenesis Assay for OH-Pregnenolone (OHPREG) (AID 2283434); settings: actives raise or lower the signal
Procedure, shortened: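 Human adrenal H295R cells were prestimulated 48 h with 10 uM forskolin, then exposed 48 h to chemical in 0.1% DMSO. Medium 17alpha-hydroxypregnenolone was quantified by HPLC-MS/MS after MTBE extraction; bidirectional fitting versus DMSO baseline.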

[4] = CEETOX_H295R_OHPROG: CeeTox H295R High-throughput Steroidogenesis Assay for OH-Progesterone (OHPROG) (AID 2283435); settings: actives raise or lower the signal;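 on AC50: 17alpha-hydroxyprogesterone secreted into medium measured by HPLC-MS/MS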
Procedure, shortened: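 Secreted 17alpha-hydroxyprogesterone is read by tandem MS from media of forskolin-primed H295R cells dosed with chemical for 48 h. Activity is fitted in both directions against DMSO baseline; cytotoxic concentrations are re-tested diluted.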

[5] = CEETOX_H295R_CORTIC: CeeTox H295R High-throughput Steroidogenesis Assay for Corticosterone (CORTIC) (AID 2283437); settings: actives raise or lower the signal;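 further: corticosterone secreted into medium quantified by mass spectrometry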
Procedure, shortened: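 H295R cells were prestimulated 48 h with 10 uM forskolin, then exposed 48 h to test chemical in 0.1% DMSO. Medium corticosterone was MTBE-extracted and quantified by HPLC-MS/MS; bidirectional fit versus DMSO baseline.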

[6] = CEETOX_H295R_CORTISOL: CeeTox H295R High-throughput Steroidogenesis Assay for Cortisol (AID 2283438); settings: actives raise or lower the signal;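 further: cortisol secreted into medium quantified by LC-MS/MS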
Procedure, shortened: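 Human adrenocortical H295R cells (passage ≤10) received test chemicals for 48 h after forskolin priming. Secreted cortisol was measured by LC-MS/MS.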

[7] = CEETOX_H295R_DOC: CeeTox H295R High-throughput Steroidogenesis Assay for DOC (AID 2283439); settings: actives raise or lower the signal
Procedure, shortened: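 Secreted DOC was quantified from H295R media by HPLC-MS/MS after 48 h chemical exposure following 48 h forskolin (10 uM) prestimulation. Values were fitted in both directions relative to DMSO, the negative control and baseline.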

[8] = CEETOX_H295R_ANDR: CeeTox H295R High-throughput Steroidogenesis Assay for Androstenedione (ANDR) (AID 2283436); settings: actives raise or lower the signal
Procedure, shortened: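 H295R human adrenal cells (passages ≤10) were exposed to test chemicals for 48 h; androstenedione in medium was MTBE-extracted and quantified by HPLC-MS/MS against a 7-point standard curve. Bidirectional fitting used DMSO as baseline.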

[9] = CEETOX_H295R_ESTRADIOL: CeeTox H295R High-throughput Steroidogenesis Assay for Estradiol (AID 2283440); settings: actives raise or lower the signal;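 further: estradiol secreted into medium quantified by LC-MS/MS after dansyl derivatisation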
Procedure, shortened: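 Estradiol secreted into the medium was measured by tandem mass spectrometry after liquid-liquid extraction and dansylation. Human H295R cells had been forskolin-primed (10 uM, 48 h) before a 48 h chemical exposure with 0.1% DMSO.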

Measured: AC50

COc1ccc(N)cc1
active: [4] 31.7 µM
not listed: [8] | [9]
inactive: all other assays above

CCOP(=S)(OCC)O/N=C(\C#N)c1ccccc1
active: [2] 82.5 µM | [5] 13.8 µM | [6] 87.8 µM | [7] 40.4 µM
inactive: [1] | [3] | [4]

CC(=Cc1ccccc1)[N+](=O)[O-]
inactive: [1]

Cc1ccccc1OP(=O)(Oc1ccccc1C)Oc1ccccc1C
not listed: [1] | [9]
inactive: all other assays above

CC(C)(C)c1cc([N+](=O)[O-])cc(C(C)(C)C)c1O
inactive: [3] | [4] | [9]

N#CCC#N
inactive: [1]

Cc1cc(C(C)(C)c2ccc(O)c(C)c2)ccc1O
active: [2] 5 µM | [8] 5 µM | [6] 5 µM | [7] 2.91 µM
inactive: [3] | [4] | [5]

Oc1c(Br)cc(Br)cc1Br
active: [4] 36 µM
inactive: [1] | [9]

CCC[CH2][Sn]([Cl])([Cl])[CH2]CCC
not listed: [8]
inactive: all other assays above

CC(C)(COCC1CO1)COCC1CO1 (stereo not given)
not listed: [1] | [8]
inactive: all other assays above

CN(N=O)C(N)=O
inactive: [1]

O=C(N[C@H]1CN2CCC1CC2)c1ccc2c(c1)OCCO2
inactive: [1]

OC(Cc1ccccc1Cl)(Cn1[nH]cnc1=S)C1(Cl)CC1 (stereo not given)
not listed: [1] | [9]
inactive: all other assays above
